According to PubChem BioAssay AID1159580 (chemical genetic matrix, 2015):
Several values for one entry are separate records, joined by “and”; a condition that tells them apart may be missing. Equal entries are not always repeated. In all, about 5,500 compounds went through this assay and about 2,000 (36%) were called active. About 18% were inconclusive and are not listed. This is one part of the list. Unmarked numbers belong to inactive results. Cut-off read from the data, not from the text of the source: active = normalized growth mostly below about 0.91 (no sharp cut-off); inconclusive = no clear call, values can overlap the other calls; inactive = mostly above about 0.92.

Assay: chemical genetic growth profiling, strain panel (AID 1159580);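 note: tested at 20 µM; growth read once vehicle control cultures reached saturation at 30 °C; 1 = growth at the plate median or of vehicle wells; lower values mean less growth of the strain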
Conditions: growth OD
[1] = S. cerevisiae deletion strains, locus YAL013W, strain DEP1, hits give low values
[2] = S. cerevisiae deletion strains, locus YBR229C, strain ROT2, hits give low values
[3] = S. cerevisiae deletion strains, locus YDL101C, strain DUN1, hits give low values
[4] = S. cerevisiae deletion strains, locus YDR150W, strain NUM1, hits give low values
[5] = S. cerevisiae deletion strains, locus YEL061C, strain CIN8, hits give low values
[6] = S. cerevisiae deletion strains, locus YGR078C, strain PAC10, hits give low values
[7] = S. cerevisiae deletion strains, locus YHR030C, strain SLT2, hits give low values
[8] = S. cerevisiae deletion strains, locus YHR087W, strain rtc3, hits give low values
[9] = S. cerevisiae deletion strains, locus YJR043C, strain POL32, hits give low values
[10] = S. cerevisiae deletion strains, locus YJR075W, strain HOC1, hits give low values
[11] = S. cerevisiae deletion strains, locus YKL190W, strain CNB1, hits give low values
[12] = S. cerevisiae deletion strains, locus YLR039C, strain RIC1, hits give low values
[13] = S. cerevisiae deletion strains, locus YLR058C, strain SHM2 (second series), hits give low values
[14] = S. cerevisiae deletion strains, locus YLR085C, strain ARP6, hits give low values
[15] = S. cerevisiae deletion strains, locus YLR262C, strain YPT6, hits give low values
[16] = S. cerevisiae deletion strains, locus YML094W, strain GIM5, hits give low values
[17] = S. cerevisiae deletion strains, locus YMR219W, strain ESC1, hits give low values
[18] = S. cerevisiae deletion strains, locus YMR263W, strain SAP30, hits give low values
[19] = S. cerevisiae deletion strains, locus YNL128W, strain TEP1, hits give low values
[20] = S. cerevisiae deletion strains, locus YNL153C, strain GIM3, hits give low values
[21] = S. cerevisiae deletion strains, locus YNL298W, strain CLA4 (second series), hits give low values
[22] = S. cerevisiae deletion strains, locus YNL322C, strain KRE1, hits give low values
[23] = S. cerevisiae deletion strains, locus YNR030W, strain Alg12, hits give low values
[24] = S. cerevisiae deletion strains, locus YPL055C, strain LGE1, hits give low values
[25] = S. cerevisiae deletion strains, locus YPL241C, strain CIN2, hits give low values
[26] = S. cerevisiae deletion strains, locus YPR135W, strain CTF4, hits give low values
[27] = S. cerevisiae strains, strain wild type, hits give low values
[28] = S. cerevisiae deletion strains, locus YDL134C, strain PPH21, hits give low values
[29] = S. cerevisiae deletion strains, locus YJL187C, strain SWE1, hits give low values
[30] = S. cerevisiae deletion strains, locus YMR307W, strain GAS1, hits give low values

COc1c([N+](=O)[O-])cc(C(F)(F)F)cc1[N+](=O)[O-]
normalized growth [1]: 0.978
normalized growth [2]: 1.01
normalized growth [3]: 0.982
normalized growth [4]: 0.964
normalized growth [5]: 1.01
normalized growth [6]: 0.975
normalized growth [7]: 0.732
normalized growth [8]: 1.04
normalized growth [9]: 0.966
normalized growth [10]: 1.03
normalized growth [11]: 0.998
normalized growth [12]: 0.486 (active)
normalized growth [13]: 1.02
normalized growth [14]: 0.823
normalized growth [15]: 0.453 (active)
normalized growth [16]: 0.903
normalized growth [17]: 1
normalized growth [18]: 0.971
normalized growth [19]: 0.976
normalized growth [20]: 0.985
normalized growth [21]: 0.946
normalized growth [22]: 0.971
normalized growth [23]: 0.975
normalized growth [24]: 0.989
normalized growth [25]: 0.95
normalized growth [26]: 0.902
normalized growth [27]: 0.979

O=[N+]([O-])c1cc(C(F)(F)F)cc([N+](=O)[O-])c1Oc1ccc(Cl)c(Cl)c1
normalized growth [1]: 0.0591 (active)
normalized growth [2]: 0.062 (active)
normalized growth [3]: 0.0834 (active)
normalized growth [28]: 0.0454 (active)
normalized growth [4]: 0.0593 (active)
normalized growth [5]: 0.053 (active)
normalized growth (S. cerevisiae deletion strains, locus YGR052W, strain FMP48, hits give low values): 0.12 (active)
normalized growth [6]: 0.0542 (active)
normalized growth (S. cerevisiae deletion strains, locus YGR229C, strain SMI1, hits give low values): 0.0505 (active)
normalized growth [7]: 0.0926 (active) and 0.11 (active)
normalized growth (S. cerevisiae deletion strains, locus YHR079C, strain IRE1, hits give low values): 0.11 (active)
normalized growth (S. cerevisiae deletion strains, locus YHR082C, strain KSP1, hits give low values): 0.12 (active)
normalized growth [8]: 0.0631 (active)
normalized growth (S. cerevisiae deletion strains, locus YJL095W, strain BCK1, hits give low values): 0.12 (active)
normalized growth [29]: 0.0563 (active)
normalized growth [9]: 0.0569 (active)
normalized growth (S. cerevisiae deletion strains, locus YJR066W, strain TOR1, hits give low values): 0.11 (active)
normalized growth [10]: 0.084 (active)
normalized growth (S. cerevisiae deletion strains, locus YKL171W, strain NNK1, hits give low values): 0.101 (active)
normalized growth [11]: 0.0457 (active)
normalized growth (S. cerevisiae deletion strains, locus YKL203C, strain TOR2, hits give low values): 0.0962 (active)
normalized growth [12]: 0.0653 (active)
normalized growth [13]: 0.0562 (active)
normalized growth [14]: 0.0698 (active)
normalized growth (S. cerevisiae deletion strains, locus YLR113W, strain HOG1, hits give low values): 0.173 (active)
normalized growth [15]: 0.0617 (active)
normalized growth [16]: 0.0673 (active)
normalized growth [17]: 0.0518 (active)
normalized growth [18]: 0.0593 (active)
normalized growth [19]: 0.0548 (active)
normalized growth [20]: 0.0599 (active)
normalized growth (S. cerevisiae deletion strains, locus YNL183C, strain NPR1, hits give low values): 0.146 (active)
normalized growth (S. cerevisiae deletion strains, locus YNL207W, strain RIO2, hits give low values): 0.108 (active)
normalized growth [21]: 0.0706 (active)
normalized growth [22]: 0.0592 (active)
normalized growth [23]: 0.0612 (active)
normalized growth (S. cerevisiae deletion strains, locus YOL006C, strain TOP1, hits give low values): 0.068 (active)
normalized growth (S. cerevisiae deletion strains, locus YOR119C, strain RIO1, hits give low values): 0.095 (active)
normalized growth (S. cerevisiae deletion strains, locus YOR231W, strain MKK1, hits give low values): 0.113 (active)
normalized growth [24]: 0.0764 (active)
normalized growth [25]: 0.061 (active)
normalized growth (S. cerevisiae deletion strains, locus YPL256C, strain CLN2, hits give low values): 0.135 (active)
normalized growth [26]: 0.184 (active)

O=[N+]([O-])c1cc(C(F)(F)F)ccc1Oc1cc(C(F)(F)F)cc(C(F)(F)F)c1
normalized growth [1]: 1.03
normalized growth [2]: 1
normalized growth [3]: 1.04
normalized growth [28]: 0.982
normalized growth [4]: 1.02
normalized growth [5]: 1.03
normalized growth [6]: 1.01
normalized growth [7]: 1.03
normalized growth [8]: 1.02
normalized growth [9]: 0.996
normalized growth [10]: 1.01
normalized growth [12]: 1.02
normalized growth [13]: 0.982
normalized growth [14]: 1.01
normalized growth [15]: 0.992
normalized growth [16]: 1.12
normalized growth [17]: 0.99
normalized growth [18]: 0.993
normalized growth [30]: 1.12
normalized growth [19]: 0.97
normalized growth [20]: 1.03
normalized growth [21]: 1.01
normalized growth [22]: 1
normalized growth [23]: 1.05
normalized growth [24]: 1.09
normalized growth [25]: 1.07
normalized growth [26]: 1.12

COc1ccc(Oc2ccc(C(F)(F)F)cc2[N+](=O)[O-])cc1
normalized growth [1]: 0.986
normalized growth [2]: 0.96
normalized growth (S. cerevisiae deletion strains, locus YCL061C, strain MRC1, hits give low values): 0.931
normalized growth [3]: 0.924
normalized growth [28]: 1.03
normalized growth [4]: 0.886
normalized growth [5]: 1.03
normalized growth [6]: 0.951
normalized growth [7]: 0.927
normalized growth [8]: 0.993
normalized growth [29]: 0.965
normalized growth [9]: 0.946
normalized growth [10]: 0.925
normalized growth [12]: 0.901
normalized growth [13]: 1.02
normalized growth [14]: 0.896
normalized growth [15]: 0.926
normalized growth [16]: 1.06
normalized growth [17]: 0.996
normalized growth [18]: 0.917
normalized growth [30]: 0.911
normalized growth [20]: 0.947
normalized growth [21]: 0.987
normalized growth [22]: 1.01
normalized growth [23]: 0.924
normalized growth [24]: 0.898
normalized growth [25]: 0.952
normalized growth [26]: 0.624 (active)
normalized growth [27]: 0.978
